{"source": "PubChem BioAssay (Tox21)", "note": "Records with an inconclusive call do not appear. A number with no mark means an inactive call. Activity calls are given as the source filed them. Calls come from the whole dose curve. % is set by controls: 0 for no effect and ±100 for the full control effect; potency is the fitted concentration of half-maximal effect.", "data": [{"test": "qHTS assay for small molecule agonists of the p53 signaling pathway - cell viability (AID 651633); note: nearly all actives have a fitted effect of over 30% in size;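 for activity change, negative = cytotoxicity: p53RE-bla HCT reporter cells with a stable beta-lactamase p53 reporter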", "conditions": "p53RE-bla HCT-116 viability, ATP luminescence, 16 h; series mostly up to 83.3 µM; activity change, negative = cytotoxicity: at the top concentration", "text": "National Center for Advancing Translational Sciences [NCATS]\nNIH Chemical Genomics Center [NCGC]\nU.S. Environmental Protection Agency [EPA]\nNational Institutes of Environmental Health Sciences [NIEHS]\nNational Toxicology Program [NTP]\nU.S. Food and Drug Administration [FDA]\np53, a tumor suppressor protein, is activated following cellular insult, including DNA damage and other cellular stresses. The activation of p53 regulates cell fate by inducing DNA repair, cell cycle arrest, apoptosis, or cellular senescence. The activation of p53, therefore, is a good indicator of DNA damage and other cellular stresses. […] The activation of the reporter gene under culture conditions can be detected by fluorescence intensity. This cell line was used to screen the Tox21 compound library in a 1536-well plate format and to identify agonists that activate the p53 signaling pathway.\nTox21 Assay Protocol Summary:\nThe p53RE-bla cells were dispensed at 4,000 cells/5 ul/well in 1536-well black wall/clear bottom plates using a Multidrop dispenser. After the assay plates were incubated at a 37 C/5% CO2 incubator for 5 hours, 23 nL of compounds dissolved in DMSO, positive controls or DMSO only was transferred to the assay plate by a pin tool. The plates were incubated at 37 C for 16 hours. After 1 uL of LiveBLAzerTM B/G FRET substrate was added using a Flying Reagent Dispenser, the plates were incubated at room temperature for 2 hours, and fluorescence intensity was measured by an Envision plate reader.\nFor cell viability readout that measures cytotoxicity, 4 ul/well of CellTiter-Glo reagent was added into the assay plates using a Flying Reagent Dispenser. After 30 min incubation at room temperature, the luminescence intensity in the plates was measured using a ViewLux plate reader.", "values": [{"smiles": "ClC(Cl)C(Cl)(Cl)Cl", "activity change, negative = cytotoxicity": "-7.76%"}, {"smiles": "CCOP(=S)(OCC)Oc1cc(C)nc(N(CC)CC)n1", "activity change, negative = cytotoxicity": "13.2%"}, {"smiles": "Nc1ccccc1-c1ccccc1", "activity change, negative = cytotoxicity": "-9.05%"}, {"smiles": "S=C=Nc1ccccc1", "activity change, negative = cytotoxicity": "-12.3% [at 95.3 µM]"}, {"smiles": "CN1[C@@H]2CC[C@H]1CC(O)C2", "note": "(stereo not given in full)", "activity change, negative = cytotoxicity": "12.6% [at 95.3 µM]"}, {"smiles": "CNC(=O)Oc1cc(C)cc(C(C)C)c1", "activity change, negative = cytotoxicity": "13.4%"}, {"smiles": "N#CC(C#N)=NNc1cccc(Cl)c1", "Potency": "0.864 µM (active)"}, {"smiles": "C[C@H]1[C@H](c2ccc(Cl)cc2)SC(=O)N1C(=O)NC1CCCCC1", "activity change, negative = cytotoxicity": "-16.3%"}, {"smiles": "CC(=O)[O-].CC(=O)[O-].CC(=O)[O-].[Cr+3]", "activity change, negative = cytotoxicity": "15.2%"}, {"smiles": "CCN1CCC2(CC1)COc1cc3c(cc12)N(C(=O)c1ccc(-c2ccc(-c4nnc(C)o4)cc2C)cc1)CC3", "Potency": "56.4 µM (active)"}, {"smiles": "O=C1C2(Cl)C3(Cl)C4(Cl)C(Cl)(Cl)C5(Cl)C3(Cl)C1(Cl)C5(Cl)C24Cl", "note": "(stereo not given)", "Potency": "37.9 µM (active)"}, {"smiles": "O=[N+]([O-])c1ccc(CCl)cc1", "activity change, negative = cytotoxicity": "15%"}, {"smiles": "[C-]1=CC=CC1.[Cl][Zr+2][Cl].c1cc[cH-]c1", "activity change, negative = cytotoxicity": "-17.5% [at 95.3 µM]"}, {"smiles": "CC(=O)[O-].CC(=O)[O-].O.O.O.[Pb+2]", "activity change, negative = cytotoxicity": "-14.7%"}, {"smiles": "CN", "activity change, negative = cytotoxicity": "-5.35% [at 95.3 µM]"}, {"smiles": "CN1CCc2cc3c(cc2C1O)OCO3", "note": "(stereo not given)", "activity change, negative = cytotoxicity": "9.88% [at 95.3 µM]"}, {"smiles": "CC(=O)O.CC(=O)O.CC(=O)O.CC(=O)O.CC(=O)O.CC(=O)O.CC(=O)O.O.O.[Cr].[Cr].[Cr]", "activity change, negative = cytotoxicity": "18.1%"}, {"smiles": "CCC[CH2][Sn]([CH2]CCC)([CH2]CCC)[CH2]CCC", "Potency": "43.3 µM (active)"}, {"smiles": "Cc1ccc(C)c2ccccc12", "activity change, negative = cytotoxicity": "9.85%"}, {"smiles": "O=C(N[C@H]1N=C(c2ccccc2F)c2cccc3c2N(CC3)C1=O)c1cc2ccccc2[nH]1", "activity change, negative = cytotoxicity": "17.5%"}, {"smiles": "Oc1ccc(Cl)c(Cl)c1", "activity change, negative = cytotoxicity": "6.31%"}, {"smiles": "C=CCBr", "activity change, negative = cytotoxicity": "12.8% [at 95.3 µM]"}, {"smiles": "NC1CCC(CC2CCC(N)CC2)CC1", "note": "(stereo not given)", "activity change, negative = cytotoxicity": "-7.42%"}, {"smiles": "CCCN", "activity change, negative = cytotoxicity": "34.3% [at 95.3 µM]"}, {"smiles": "CSC1=N[C@@](C)(c2ccccc2)C(=O)N1Nc1ccccc1", "activity change, negative = cytotoxicity": "-11.1%"}, {"smiles": "[Cl][Hg][c]1ccccc1", "Potency": "1.93 µM (active)"}, {"smiles": "CCC(C)Br", "note": "(stereo not given)", "activity change, negative = cytotoxicity": "-8.87% [at 95.3 µM]"}, {"smiles": "Oc1cc(Cl)cc(Cl)c1", "activity change, negative = cytotoxicity": "16.1% [at 95.3 µM]"}, {"smiles": "N#Cc1ccc(N(CC(N)=O)CC(F)(F)F)cc1C(F)(F)F", "activity change, negative = cytotoxicity": "14.3%"}, {"smiles": "N#Cc1sc2c(=O)c3ccccc3c(=O)c=2sc1C#N", "Potency": "5.45 µM (active)"}, {"smiles": "CCC[CH2][Sn]([CH2]CCC)([CH2]CCC)[O][Sn]([CH2]CCC)([CH2]CCC)[CH2]CCC", "Potency": "0.533 µM (active)"}, {"smiles": "COc1nc(C)nc(NC(=O)NS(=O)(=O)c2ccccc2Cl)n1", "activity change, negative = cytotoxicity": "-4.2%"}, {"smiles": "O=C(NC(=O)c1c(F)cccc1F)Nc1ccc(Oc2ccc(C(F)(F)F)cc2Cl)cc1F", "activity change, negative = cytotoxicity": "-9.44%"}, {"smiles": "CCC1COC(Cn2cncn2)(c2ccc(Cl)cc2Cl)O1", "note": "(stereo not given)", "activity change, negative = cytotoxicity": "-13.7%"}, {"smiles": "Cc1cnc2c(C(=O)O)c(Cl)ccc2c1", "activity change, negative = cytotoxicity": "7.46%"}, {"smiles": "N#CCCl", "activity change, negative = cytotoxicity": "6.62% [at 95.3 µM]"}, {"smiles": "CNC(=O)CSP(=O)(OC)OC", "activity change, negative = cytotoxicity": "15.3%"}, {"smiles": "BrCC(Br)(Br)Br", "activity change, negative = cytotoxicity": "-16.3% [at 95.3 µM]"}, {"smiles": "CCN(CC)Cc1nccn1-c1ccc([N+](=O)[O-])cc1C(=O)c1ccccc1Cl", "activity change, negative = cytotoxicity": "-14.1%"}, {"smiles": "O=S(=O)(NS(=O)(=O)C(F)(F)F)C(F)(F)F", "activity change, negative = cytotoxicity": "23.6%"}]}]}
